Assay [1] addresses Death-associated protein kinase 1 (Homo sapiens) (UniProt P53355). The conditions noted are these: at 1 µM.
For assay [2], the target named is T1, Serine/threonine-protein kinase DCLK2 (Homo sapiens) (UniProt Q8N568).
T1 sequence (whole entry): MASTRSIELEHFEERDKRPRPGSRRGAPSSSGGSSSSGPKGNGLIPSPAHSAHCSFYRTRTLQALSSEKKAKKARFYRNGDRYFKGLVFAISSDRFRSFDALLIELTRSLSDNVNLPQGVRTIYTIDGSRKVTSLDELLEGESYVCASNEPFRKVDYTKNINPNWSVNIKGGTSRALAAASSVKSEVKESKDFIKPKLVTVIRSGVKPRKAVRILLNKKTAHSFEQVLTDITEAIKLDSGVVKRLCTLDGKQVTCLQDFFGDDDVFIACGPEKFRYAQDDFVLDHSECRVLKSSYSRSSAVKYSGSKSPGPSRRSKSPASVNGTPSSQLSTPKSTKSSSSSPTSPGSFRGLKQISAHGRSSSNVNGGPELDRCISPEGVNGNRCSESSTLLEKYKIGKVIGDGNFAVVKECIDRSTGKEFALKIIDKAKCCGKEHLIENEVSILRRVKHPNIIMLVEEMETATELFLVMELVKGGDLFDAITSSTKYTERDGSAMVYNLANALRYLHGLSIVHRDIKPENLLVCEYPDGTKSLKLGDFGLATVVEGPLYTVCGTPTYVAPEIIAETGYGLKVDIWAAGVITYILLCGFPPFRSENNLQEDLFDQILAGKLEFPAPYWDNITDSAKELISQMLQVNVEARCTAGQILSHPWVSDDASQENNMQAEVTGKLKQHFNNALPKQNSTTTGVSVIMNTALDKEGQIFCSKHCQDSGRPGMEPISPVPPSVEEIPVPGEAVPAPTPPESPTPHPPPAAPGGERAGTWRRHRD
The following applies: at 0.1 µM.

Assay [3] has as its target T1, Serine/threonine-protein kinase DCLK2 (Homo sapiens). The following applies: at 1 µM.
The target in assay [4] is MAP kinase-activated protein kinase 2 (Homo sapiens) (UniProt P49137). The following applies: at 0.1 µM.
Assay [5] shares this target. The following applies: at 1 µM.
Assay [6] addresses MAP kinase-activated protein kinase 3 (Homo sapiens) (UniProt Q16644). The conditions noted are these: at 0.1 µM.
The target is the same in assay [7]. The following applies: at 1 µM.
Assay [8] addresses Serine/threonine-protein kinase MARK1 (Homo sapiens) (UniProt Q9P0L2). The conditions noted are these: at 0.1 µM.
For assay [9] the target is unchanged. The conditions noted are these: at 1 µM.
Assay [10] addresses MAP/microtubule affinity-regulating kinase 3 (Homo sapiens) (UniProt P27448). The following applies: at 0.1 µM.
Assay [11] shares this target. The following applies: at 1 µM.
In assay [12] the target is T2, MAP/microtubule affinity-regulating kinase 4 (Homo sapiens) (UniProt Q96L34).
T2 sequence (whole entry): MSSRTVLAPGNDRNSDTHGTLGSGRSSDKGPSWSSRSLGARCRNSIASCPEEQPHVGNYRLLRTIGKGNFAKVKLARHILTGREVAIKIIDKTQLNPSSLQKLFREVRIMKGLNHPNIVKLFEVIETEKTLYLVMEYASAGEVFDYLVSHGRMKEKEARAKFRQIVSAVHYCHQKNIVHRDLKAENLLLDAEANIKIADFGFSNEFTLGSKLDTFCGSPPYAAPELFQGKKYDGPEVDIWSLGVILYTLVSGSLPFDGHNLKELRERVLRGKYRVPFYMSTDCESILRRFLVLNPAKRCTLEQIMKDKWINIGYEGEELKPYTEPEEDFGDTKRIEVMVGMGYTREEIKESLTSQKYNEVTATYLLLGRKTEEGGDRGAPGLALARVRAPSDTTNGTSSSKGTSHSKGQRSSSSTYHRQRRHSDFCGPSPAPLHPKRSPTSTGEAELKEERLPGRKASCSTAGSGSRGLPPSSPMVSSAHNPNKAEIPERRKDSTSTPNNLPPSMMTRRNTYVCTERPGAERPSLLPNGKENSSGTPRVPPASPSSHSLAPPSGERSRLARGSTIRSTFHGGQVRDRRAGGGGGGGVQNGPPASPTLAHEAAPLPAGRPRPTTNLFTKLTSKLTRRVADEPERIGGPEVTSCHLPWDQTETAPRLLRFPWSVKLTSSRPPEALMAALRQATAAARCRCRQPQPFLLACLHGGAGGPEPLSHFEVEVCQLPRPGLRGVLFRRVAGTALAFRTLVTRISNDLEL
The following applies: at 0.1 µM.

Assay [13] has as its target T2, MAP/microtubule affinity-regulating kinase 4 (Homo sapiens). The following applies: at 1 µM.
The target in assay [14] is Maternal embryonic leucine zipper kinase (Homo sapiens) (UniProt Q14680). The conditions noted are these: at 0.1 µM.
Assay [15] shares this target. The conditions noted are these: at 1 µM.
Assay [16] has as its target MAP kinase-interacting serine/threonine-protein kinase 1 (Homo sapiens) (UniProt Q9BUB5). The conditions noted are these: at 0.1 µM.
Assay [17] shares this target. The conditions noted are these: at 1 µM.
Assay [18] deals with MAP kinase-interacting serine/threonine-protein kinase 2 (Homo sapiens) (UniProt Q9HBH9). The conditions noted are these: at 0.1 µM.
The target is the same in assay [19]. The following applies: at 1 µM.
For assay [20], the target named is Serine/threonine-protein kinase MARK2 (Homo sapiens) (UniProt Q7KZI7). The following applies: at 0.1 µM.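 Also: mean percent inhibition of PAR-1Balpha kinase activity, reported from the GSK PKIS screen.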

We go through five compounds from ChEMBL document CHEMBL1961873, “Compounds: GSK PKIS; Assays: Nanosyn kinase panel” (2012).

Chain of Serine/threonine-protein kinase MARK2 (Homo sapiens) (Q7KZI7 whole entry): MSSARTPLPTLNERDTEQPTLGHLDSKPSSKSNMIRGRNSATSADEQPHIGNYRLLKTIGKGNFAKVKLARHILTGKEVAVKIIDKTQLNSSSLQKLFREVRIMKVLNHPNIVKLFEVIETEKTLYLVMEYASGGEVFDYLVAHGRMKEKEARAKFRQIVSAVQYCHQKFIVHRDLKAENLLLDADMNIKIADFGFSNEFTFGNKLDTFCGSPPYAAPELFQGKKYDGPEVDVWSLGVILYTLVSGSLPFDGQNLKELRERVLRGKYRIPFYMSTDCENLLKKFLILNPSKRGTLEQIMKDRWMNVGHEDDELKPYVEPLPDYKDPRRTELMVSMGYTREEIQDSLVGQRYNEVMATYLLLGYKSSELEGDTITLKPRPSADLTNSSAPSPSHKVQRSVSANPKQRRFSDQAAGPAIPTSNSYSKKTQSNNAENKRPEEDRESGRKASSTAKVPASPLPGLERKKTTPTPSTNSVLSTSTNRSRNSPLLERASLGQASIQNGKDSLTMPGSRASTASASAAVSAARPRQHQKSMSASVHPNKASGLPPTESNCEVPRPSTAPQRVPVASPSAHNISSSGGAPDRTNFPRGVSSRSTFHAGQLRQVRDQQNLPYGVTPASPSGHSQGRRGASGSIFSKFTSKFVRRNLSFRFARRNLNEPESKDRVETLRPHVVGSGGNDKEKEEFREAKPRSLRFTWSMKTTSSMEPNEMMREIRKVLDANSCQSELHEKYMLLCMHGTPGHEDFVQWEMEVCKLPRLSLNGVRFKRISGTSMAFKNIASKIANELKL
Chain of MAP kinase-interacting serine/threonine-protein kinase 1 (Homo sapiens) (Q9BUB5 whole entry, looked up): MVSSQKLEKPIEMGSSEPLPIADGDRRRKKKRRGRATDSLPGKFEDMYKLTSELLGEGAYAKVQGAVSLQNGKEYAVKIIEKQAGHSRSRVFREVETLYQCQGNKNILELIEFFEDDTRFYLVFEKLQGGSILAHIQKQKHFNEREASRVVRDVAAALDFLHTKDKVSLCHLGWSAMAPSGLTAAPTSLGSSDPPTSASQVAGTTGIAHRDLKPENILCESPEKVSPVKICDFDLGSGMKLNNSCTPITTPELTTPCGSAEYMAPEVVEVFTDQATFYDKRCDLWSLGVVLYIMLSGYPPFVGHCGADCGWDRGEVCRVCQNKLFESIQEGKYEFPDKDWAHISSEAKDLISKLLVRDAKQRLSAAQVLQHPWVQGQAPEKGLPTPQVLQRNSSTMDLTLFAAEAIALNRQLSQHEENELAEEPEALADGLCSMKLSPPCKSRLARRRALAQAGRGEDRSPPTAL
Chain of Serine/threonine-protein kinase MARK1 (Homo sapiens) (Q9P0L2 whole entry, looked up): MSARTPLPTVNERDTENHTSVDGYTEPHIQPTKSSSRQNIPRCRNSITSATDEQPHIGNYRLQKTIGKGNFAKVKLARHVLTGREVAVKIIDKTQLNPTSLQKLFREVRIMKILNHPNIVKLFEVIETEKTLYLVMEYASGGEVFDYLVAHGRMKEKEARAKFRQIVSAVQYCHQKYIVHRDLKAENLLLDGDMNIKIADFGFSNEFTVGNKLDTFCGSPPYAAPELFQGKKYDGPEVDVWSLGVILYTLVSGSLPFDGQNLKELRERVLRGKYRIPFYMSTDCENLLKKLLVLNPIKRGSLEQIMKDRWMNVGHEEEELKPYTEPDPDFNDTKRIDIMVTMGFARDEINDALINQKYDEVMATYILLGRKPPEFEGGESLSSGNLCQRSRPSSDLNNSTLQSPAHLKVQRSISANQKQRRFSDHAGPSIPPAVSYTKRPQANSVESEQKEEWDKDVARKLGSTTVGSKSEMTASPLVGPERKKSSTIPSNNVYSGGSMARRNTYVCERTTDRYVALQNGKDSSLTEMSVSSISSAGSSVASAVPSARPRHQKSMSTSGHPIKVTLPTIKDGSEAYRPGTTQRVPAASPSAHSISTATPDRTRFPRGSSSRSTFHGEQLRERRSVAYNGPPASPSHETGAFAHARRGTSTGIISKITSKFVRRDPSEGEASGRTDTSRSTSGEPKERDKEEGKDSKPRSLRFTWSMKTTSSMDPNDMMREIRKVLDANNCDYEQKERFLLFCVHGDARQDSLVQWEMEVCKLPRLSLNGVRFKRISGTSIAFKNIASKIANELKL
Chain of MAP kinase-interacting serine/threonine-protein kinase 2 (Homo sapiens) (Q9HBH9 whole entry, looked up): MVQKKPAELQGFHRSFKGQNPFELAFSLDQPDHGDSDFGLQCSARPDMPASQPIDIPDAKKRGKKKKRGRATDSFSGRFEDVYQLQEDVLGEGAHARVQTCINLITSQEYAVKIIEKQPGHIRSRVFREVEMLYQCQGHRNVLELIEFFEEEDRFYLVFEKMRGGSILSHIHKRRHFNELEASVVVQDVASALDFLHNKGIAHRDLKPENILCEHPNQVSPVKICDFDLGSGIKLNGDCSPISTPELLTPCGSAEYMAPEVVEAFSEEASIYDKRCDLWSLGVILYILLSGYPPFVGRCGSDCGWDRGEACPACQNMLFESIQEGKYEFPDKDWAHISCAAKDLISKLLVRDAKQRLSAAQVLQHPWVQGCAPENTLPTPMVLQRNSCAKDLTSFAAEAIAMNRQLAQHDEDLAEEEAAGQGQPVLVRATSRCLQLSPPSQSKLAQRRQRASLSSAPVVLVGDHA
Chain of Maternal embryonic leucine zipper kinase (Homo sapiens) (Q14680 whole entry, looked up): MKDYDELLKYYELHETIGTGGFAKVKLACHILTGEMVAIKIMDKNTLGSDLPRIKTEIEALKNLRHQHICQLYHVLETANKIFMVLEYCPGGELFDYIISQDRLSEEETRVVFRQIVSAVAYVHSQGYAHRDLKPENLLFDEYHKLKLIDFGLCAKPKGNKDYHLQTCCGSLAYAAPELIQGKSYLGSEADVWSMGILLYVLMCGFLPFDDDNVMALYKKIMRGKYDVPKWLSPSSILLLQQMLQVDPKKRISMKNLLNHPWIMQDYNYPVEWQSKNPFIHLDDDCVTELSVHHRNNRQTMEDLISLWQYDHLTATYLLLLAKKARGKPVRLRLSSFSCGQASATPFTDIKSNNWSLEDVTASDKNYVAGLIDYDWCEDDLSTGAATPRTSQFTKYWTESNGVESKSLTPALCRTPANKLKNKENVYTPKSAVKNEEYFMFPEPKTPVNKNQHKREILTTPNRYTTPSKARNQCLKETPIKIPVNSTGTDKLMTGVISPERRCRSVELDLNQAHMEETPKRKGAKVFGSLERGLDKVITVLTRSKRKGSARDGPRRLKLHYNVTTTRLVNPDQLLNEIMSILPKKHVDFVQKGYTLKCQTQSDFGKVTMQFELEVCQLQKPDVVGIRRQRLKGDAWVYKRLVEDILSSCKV
Chain of Death-associated protein kinase 1 (Homo sapiens) (P53355 whole entry, looked up): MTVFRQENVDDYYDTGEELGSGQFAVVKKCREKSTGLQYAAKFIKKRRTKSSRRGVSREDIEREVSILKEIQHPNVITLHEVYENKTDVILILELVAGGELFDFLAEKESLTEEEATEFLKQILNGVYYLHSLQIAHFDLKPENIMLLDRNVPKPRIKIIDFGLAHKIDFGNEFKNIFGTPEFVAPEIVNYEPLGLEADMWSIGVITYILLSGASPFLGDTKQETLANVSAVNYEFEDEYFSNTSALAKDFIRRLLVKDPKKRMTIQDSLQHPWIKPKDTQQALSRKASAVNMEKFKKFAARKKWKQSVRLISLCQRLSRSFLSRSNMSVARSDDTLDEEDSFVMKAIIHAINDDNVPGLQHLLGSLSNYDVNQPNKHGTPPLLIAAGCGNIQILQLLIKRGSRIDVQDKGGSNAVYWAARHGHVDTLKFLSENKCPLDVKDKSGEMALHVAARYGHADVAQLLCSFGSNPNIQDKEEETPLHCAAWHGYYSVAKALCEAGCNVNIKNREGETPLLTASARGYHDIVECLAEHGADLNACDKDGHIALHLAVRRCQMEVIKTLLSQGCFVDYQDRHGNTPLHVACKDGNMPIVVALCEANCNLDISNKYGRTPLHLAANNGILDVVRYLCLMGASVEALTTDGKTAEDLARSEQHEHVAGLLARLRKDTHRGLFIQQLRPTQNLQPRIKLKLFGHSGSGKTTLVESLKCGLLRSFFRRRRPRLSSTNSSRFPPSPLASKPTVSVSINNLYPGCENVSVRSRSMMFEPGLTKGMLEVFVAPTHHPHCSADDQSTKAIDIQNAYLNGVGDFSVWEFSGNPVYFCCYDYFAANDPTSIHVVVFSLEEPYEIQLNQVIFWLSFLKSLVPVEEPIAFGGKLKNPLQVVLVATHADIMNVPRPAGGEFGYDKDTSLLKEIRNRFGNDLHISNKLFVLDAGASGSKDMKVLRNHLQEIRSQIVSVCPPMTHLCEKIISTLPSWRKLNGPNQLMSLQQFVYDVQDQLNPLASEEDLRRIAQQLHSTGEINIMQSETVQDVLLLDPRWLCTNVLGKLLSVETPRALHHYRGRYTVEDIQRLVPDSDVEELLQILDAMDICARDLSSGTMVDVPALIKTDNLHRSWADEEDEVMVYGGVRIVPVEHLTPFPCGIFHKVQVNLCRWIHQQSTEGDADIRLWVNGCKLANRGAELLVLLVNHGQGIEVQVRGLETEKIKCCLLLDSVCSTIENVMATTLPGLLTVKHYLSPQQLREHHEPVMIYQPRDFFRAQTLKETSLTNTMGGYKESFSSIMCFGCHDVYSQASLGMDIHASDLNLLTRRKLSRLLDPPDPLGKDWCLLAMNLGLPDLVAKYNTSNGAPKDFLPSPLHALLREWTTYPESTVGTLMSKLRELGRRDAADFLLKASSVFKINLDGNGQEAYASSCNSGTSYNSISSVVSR
Chain of MAP kinase-activated protein kinase 3 (Homo sapiens) (Q16644 whole entry, looked up): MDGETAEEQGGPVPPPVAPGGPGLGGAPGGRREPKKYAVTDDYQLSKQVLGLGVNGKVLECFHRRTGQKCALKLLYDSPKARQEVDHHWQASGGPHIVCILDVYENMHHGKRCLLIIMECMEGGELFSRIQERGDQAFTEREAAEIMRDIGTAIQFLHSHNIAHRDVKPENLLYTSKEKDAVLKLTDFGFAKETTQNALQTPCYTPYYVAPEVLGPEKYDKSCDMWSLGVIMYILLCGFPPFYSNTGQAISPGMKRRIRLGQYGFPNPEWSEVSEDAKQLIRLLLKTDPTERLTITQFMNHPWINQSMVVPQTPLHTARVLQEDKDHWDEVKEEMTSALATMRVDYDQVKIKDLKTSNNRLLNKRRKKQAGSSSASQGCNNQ

For orientation: inhibition means the relative decrease from the control value, in per cent. In the case of `CNC(=O)c1cncc(/C=C/c2c(C)cccc2C)c1`, the inhibition in assay [1] is 0.45%; in [2] it was -0.24%; in assay [3], -2.53%; in assay [4], 0.41%; in [5], -0.68%; in assay [6] it was 0.6%. For the same compound, the inhibition in [7] is 0.25%; in assay [8] it was 0.88%; in [9] it was 0.89%; in assay [10], 0.44%; in assay [11], 2%; in [12] it was -0.27%. For the same compound, the inhibition in assay [13] is 1.46%; in assay [14], -1.92%; in assay [15], 0.37%; in [16], -0.2%; in assay [17], 8.06%; in assay [18], 0.57%. For the same compound, the inhibition in [19] is 5.36%; in assay [20], 0.03%.

Regarding `C[C@@H](Oc1cc(-n2cnc3ccc(OCC4CCN(C)CC4)cc32)sc1C(N)=O)c1ccccc1Cl`, the inhibition in assay [1] turned out to be 9.2%; in [2], 0.87%; in assay [3], 4.91%; in assay [4], 2.09%; in [5], 4.06%; in [6], 2.95%. For the same compound, the inhibition in [7] is 3.34%; in assay [8] it was 3.83%; in assay [9], 24.3%; in [10] it was 4.91%; in assay [11] it was 31.2%; in assay [12], 6.41%. For the same compound, the inhibition in assay [13] is 23.9%; in [14], 7.59%; in assay [15], 37.9%; in assay [16], 2.4%; in assay [17], 5.78%; in assay [18] it was 1.96%. Besides, the inhibition in assay [19] was found to be 5.86%; in assay [20] it was 3.52%.

For `CN(C)CCCNc1nccc(-c2c(-c3ccc(F)cc3)nn3cc(C(F)(F)F)ccc23)n1`, the inhibition is 0.77% in assay [1]; -2.25% in assay [2]; -1.62% in [3]; -0.13% in [4]; 0.05% in assay [5]; 8.23% in assay [6]. In addition, the inhibition in assay [7] turned out to be 22.7%; in [8], 3.37%; in [9], 1.8%; in [10], 3.54%; in assay [11], 3%; in assay [12], 1.09%. Further, the inhibition is 2.72% in assay [13]; 1.14% in [14]; 2.95% in assay [15]; 1.94% in [16]; 8.83% in [17]; 0.89% in assay [18]. The inhibition in [19] was 6.51%; in assay [20] it was -0.22%.

`CCC(=O)Nc1ccc(C)c(-c2ccc(C(=O)NCC3CC3)cc2)c1`: the inhibition is -3.18% in assay [1]; -0.58% in assay [2]; 0.48% in [3]; 0.77% in [4]; 1.21% in assay [5]; 6.24% in assay [6]. The inhibition was 20.1% in [7]; 0.75% in assay [8]; 1.92% in [9]; -0.99% in [10]; -1.15% in assay [11]; 1.46% in assay [12]. The inhibition is 2.23% in assay [13]; 5.17% in assay [14]; 8.13% in assay [15]; 2.05% in assay [16]; 2.8% in assay [17]; 0.52% in assay [18]. Also, the inhibition in [19] amounted to 1.17%; in assay [20] it was 0.59%.

With `COc1cc(Nc2ncc(-c3ccccc3)o2)cc(OC)c1OC`, the inhibition in assay [1] was 1.28%; in assay [2], -1.54%; in assay [3] it was 1.6%; in assay [4], -1.14%; in [5], -0.59%; in assay [6], -1.98%. Also, the inhibition in assay [7] is -2.22%; in [8] it was 2.34%; in [9] it was 15.6%; in [10], 2.51%; in assay [11] it was 22.1%; in assay [12] it was 2.46%. Further, the inhibition in assay [13] is 13.4%; in [14] it was -0.49%; in assay [15], 5.74%; in assay [16], 4.6%; in [17], 30.4%; in assay [18], 1.26%. Besides, the inhibition in assay [19] was determined as 24.2%; in [20], 2.94%.
